High-throughput results from PubChem BioAssay.
Cruzain noTriton – qHTS Assay for Promiscuous and Specific Inhibitors of Cruzain (without detergent); Cruzipain (Trypanosoma cruzi), P25779; purified cruzain, Z-FR-AMC fluorescence, no detergent; Potency, µM, for the others: max response, negative = inhibition, hits mostly inhibitors; actives 2.3% (n = 200,000);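 also: plate controls were enzyme without inhibitor for no effect and buffer without enzyme for full effect; nearly all actives have a fitted effect of over 40% in size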
Target sequence (P25779 123-467 limits assumed): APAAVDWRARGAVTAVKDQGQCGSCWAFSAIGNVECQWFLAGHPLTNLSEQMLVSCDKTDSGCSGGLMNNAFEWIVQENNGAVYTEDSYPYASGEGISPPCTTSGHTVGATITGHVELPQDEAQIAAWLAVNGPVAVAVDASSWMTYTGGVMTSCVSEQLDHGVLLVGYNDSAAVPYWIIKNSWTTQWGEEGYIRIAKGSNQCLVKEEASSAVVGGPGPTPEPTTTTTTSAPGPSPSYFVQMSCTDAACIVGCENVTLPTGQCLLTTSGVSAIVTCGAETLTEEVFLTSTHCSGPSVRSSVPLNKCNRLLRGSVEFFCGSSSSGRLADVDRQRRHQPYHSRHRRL
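Detergent-free condition (0.00005% Triton X-100) in acetate buffer pH 5.5 with DTT. 1.5 nM enzyme and compound were pre-mixed 15 min, then 2 uM Z-FR-AMC substrate added; reaction progress from fluorescence change between first and third reads (60 s).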
Cruzain Triton – qHTS Assay for Promiscuous and Specific Inhibitors of Cruzain (with detergent); Cruzipain (Trypanosoma cruzi), P25779; purified cruzain, Z-FR-AMC fluorescence, 0.01% Triton; Potency, µM, inactives show max response, negative = inhibition, most hits filed as inhibitors; actives 0.43% (n = 200,000); AID 1478, 2009;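 also: plate controls were neutral wells for no effect and buffer without enzyme for full effect; nearly all actives have a fitted effect of over 40% in size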
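Sodium acetate buffer (100 mM, pH 5.5) containing 5 mM DTT and 0.01% Triton X-100 hosted 1.5 nM cruzain and test compound for 15 min at room temperature. Cleavage of 2 uM Z-FR-AMC was then tracked by fluorescence.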
NS1 inh – qHTS Assay for Inhibitors of Influenza NS1 Protein Function. Potency, µM (highest dose often 46.1 µM), for the others: at the highest dose activity, positive = more growth. actives 0.4% (n = 270,000). AID 2326, 2010; calls by dose curve; also: actives are rising curves; nearly all actives have a fitted effect of over 50% in size
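A cell-based growth assay was used: compounds that relieve NS1-induced slow growth of budding yeast raise OD600. Assay medium was yeast nitrogen base with ammonium sulphate and -URA supplement, pH 6.0, with 2% galactose.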
* hit, by the source's call; ? = inconclusive; . = not tested or not shown. The entries come from a sample that favours hits as a whole. Unless noted, calls follow the shape of the dose curve; as a rule, active = well fitted curve in the direction sought with a large enough effect; inconclusive = small, poorly fitted or top-dose-only effect, or another doubt; inactive = no such curve, though single readings can be large; an effect the other way counts as inactive or inconclusive. Potency is read from the fitted curve at half-maximal effect.

SMILES	Cruzain noTriton	Cruzain Triton	NS1 inh
COc1ccc(NC(=O)C(=O)NCc2ccco2)c(OC)c1	-1%	-4%	.
COc1ncc2nc(-c3ccc(F)cc3)c(=O)n(-c3ccccc3)c2n1	-1%	-1%	.
COc1cccc(CN2c3ccccc3-c3nc(SCC(=O)Nc4cccc(C)c4)ncc3S2(=O)=O)c1	?	-4%	.
COC(=O)Cn1c(=NC(=O)c2ccc(S(=O)(=O)N3CCc4ccccc4C3)cc2)sc2cc(OC)ccc21	6.3µM*	-4%	-3%
CCOC(=O)C1=C(Cc2ccc(Cl)cc2)C(=O)c2ccccc2C1=O	16µM*	-7%	-111%
Nc1nc2c(c(=O)[nH]1)N=C(CNc1ccc(C(=O)NC(CCC(=O)O)C(=O)O)cc1)CN2 (stereo not drawn)	-2%	-2%	.
CC(=O)c1ccc(NC(=O)c2nc(-c3ccccc3)n(-c3ccc(C)cc3)n2)cc1	8%	-5%	.
COc1ccc2cc1Oc1ccc(cc1)C[C@@H]1c3c(cc(OC)c4c3Oc3cc5c(cc3O4)CCN[C@H]5C2)CCN1C	1%	-6%	-8%
Cn1ncc2c(Nc3cccc(C#N)c3)ncnc21	-4%	-1%	.
Cc1ccc2oc(=O)c3cc(C(=O)N(Cc4ccccc4)C(C)C)sc3c2c1	-4%	0%	.
COc1ccc(C2C=C(C34CC5CC(CC(C5)C3)C4)NC(=S)N2)cc1 (stereo not drawn)	25µM*	-3%	-5%
Cc1ccc2c(=O)c(C(=O)c3ccc(F)cc3)cn(CC(=O)Nc3ccc4c(c3)OCCO4)c2n1	6%	-2%	.
COc1ccc(OC)c(C(=O)c2ccc(C(=O)Nc3cccc4ccccc34)cc2)c1	25µM*	-4%	12%
CCCSc1nc2c(c(=O)[nH]1)C(c1ccc(O)c(OCC)c1)CC(=O)N2 (stereo not drawn)	-6%	-3%	.
CCCCNc1nc(C)nc2c1nc(-c1ccccc1)n2CCN1CCCCC1	14%	-1%	.
CCOC(=O)c1c(NC(=O)C2=C(C)NC(=S)NC2c2ccc(CC)cc2)sc(C)c1C (stereo not drawn)	10µM*	-5%	?
CNS(=O)(=O)c1cc(-c2nn3c(C)nnc3c3ccccc23)ccc1C	-7%	3%	.
Cc1ccc(-c2csc(/C(C#N)=C/Nc3ccccc3SC(F)(F)F)n2)cc1	10µM*	0%	12%
COCC(=O)C(C(=O)OC)[C@H](CCc1ccccc1)NC(=O)OC (stereo partly drawn)	-8%	3%	.
Cc1ccc(NC(=O)CSc2nc(=O)n(Cc3ccco3)c3c2CCC3)cc1F	-18%	-4%	.
CC(C)c1ccc(S(=O)(=O)/N=C2/C=C(Sc3ncn[nH]3)C(=O)c3ccccc32)cc1	13µM*	-14%	-17%
Cc1ccc(O)c(C(=O)c2cnc3c(c2)CN(CCC(C)C)C(=O)N3)c1	10µM*	-2%	1%
Cc1c(Cc2ccccc2)sc(/N=C/c2ccc3ccccc3c2)c1C(N)=O	6.3µM*	-4%	?
CC(C)C(NS(=O)(=O)c1cccs1)C(=O)NCCN1CCN(c2ccccc2)CC1 (stereo not drawn)	25µM*	20µM*	2%
CCc1cccc(N2C(=O)CS(=O)(=O)C23C(=O)N(Cc2ccccc2)c2ccc(C)cc23)c1 (stereo not drawn)	1.6µM*	-4%	.
SMILES	Cruzain noTriton	Cruzain Triton	NS1 inh
Cc1ccc(Nc2c(-c3cccnc3)nc3ccc(Cl)cn23)cc1	7%	-2%	.
COc1ccc([N+](=O)[O-])cc1NC(=O)C(C)c1ccccc1 (stereo not drawn)	-4%	-7%	-2%
CN1[C@@H]2CC[C@H]1CC(OC(=O)[C@@H](O)c1ccccc1)C2 (stereo partly drawn)	-1%	0%	-3%
COc1ccc(S(=O)(=O)N2CCC(C(=O)Nc3ccccc3N3CCCC3)CC2)cc1OC	.	.	-23%
Cc1ccc(-c2cc(C(=O)NCCc3ccccc3)c3c(-c4ccc(C)cc4)[nH]nc3n2)cc1	-9%	1%	.
Cc1sc(NC(=O)Cc2ccc3c(c2)OCO3)nc1-c1ccc2c(c1)CCN2C(=O)c1ccccc1F	7.9µM*	-1%	22%
CC1(c2ccccc2)CC(C)(C)N(C(=O)c2ccccc2Cl)c2ccccc21 (stereo not drawn)	1%	-1%	.
Cc1ccc(S(=O)(=O)c2cc3c(=O)n4ccccc4nc3n(Cc3ccco3)c2=N)cc1C	-25%	6%	-8%
O=C(Cl)OCc1ccccc1	-6%	0%	.
Cc1ccc(-n2c(/C=C/c3c(C)n(C)c4ccccc34)nc3ccccc3c2=O)cc1	-2%	-1%	.
COc1cc2c(cc1OC)C1O[C@](CCCCN3C(=O)c4ccccc4C3=O)(C2)OC2=C1C(=O)OC1(CCCCC1)C2	.	.	23%
CCCCCCCCCCCCCCCCOCC(CO)OC(C)=O (stereo not drawn)	-1%	4%	.
